We go through 79 sequences from the supplement of paper PMC10338343.

± gives the standard deviation. The full ranking holds about 3,000 sequences; the median of “pre-steady-state target cleavage rate” is about 0.0079, and the highest 2% start at about 0.2. The entries come from a sample that favours the highest values as a whole.

The test system of the experiment is MILI (PIWIL2) piRISC loaded with piRNA #2 (26 nt). Description: pre-steady-state target cleavage rate (min^-1); MIWI and MILI are mouse PIWI proteins and EfPiwi is from a freshwater sponge; tags in brackets are library labels; higher = faster piRNA-guided slicing of the target. Conditions: guide: piRNA #2 5'p-UUAGGUAACCCAGUAGAUCCAGAGGA; auxiliary factor: 500 nM mouse GTSF1. How it is done:
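Cleave-'n-Seq: a library of target RNAs (target site embedded in constant flanks, ACAGCATTCCGCGTTAGTGATATCCG... 5' flank; DNA-blocked outside the site) at 0.1 nM was incubated with 1 nM active mouse MILI or MIWI piRISC (synthetic 5'-monophosphorylated piRNA guide) with or without 500 nM mouse GTSF1 at 33 °C for 1 min to 16 h. Uncleaved targets were sequenced and normalised to non-target controls, and the pooled three trials were fitted to a burst-and-steady-state model to give the pre-steady-state cleavage rate (min^-1; k3 is constrained to at most 1e-4). Sequence is the target site only; target names encode pairing extent (gX:gY) and contiguous / 1-mismatch / 2-mismatch / bulge geometry. Fits with R² ≤ 0 are excluded.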
On to CUUAAGCUGUGGUUCUACUGGGUUACCUAA, for which the “pre-steady-state target cleavage rate” value is 0.0437 ± 0.014. With CUUAAGCACUCGAUCUACUGGGUUACCUAA, the “pre-steady-state target cleavage rate” value turned out to be 0.417 ± 0.15. To CUUAAGCUGCUGGAUCUACUGGGUUACCUAA belongs 0.0417 ± 0.015; to CUUAACCUCUGGUUCUACUGGGUUUCCUAA, 1.67 ± 0.98. To CUUAACCUCUGGAACUACUGGGUUACCUAA belongs 0.133 ± 0.03. To CUUAAGCACUGCAUCUACUGGGUUACCUAA belongs 0.0725 ± 0.015; to CUUAACCUCUGCAUCUACUGGGUUACGUAA, 0.155 ± 0.069; to CUUAACCUCUGGACUACUGGGUUACCUAA, 0.156 ± 0.037. In the case of CUUAAGCUCUGGCUCUACUGGGUUACCUAA, the “pre-steady-state target cleavage rate” value was found to be 0.163 ± 0.034. As for CUUAACCUCUGGAUCUACUGGGUUAGCUAA, the “pre-steady-state target cleavage rate” value was 0.112 ± 0.022.

Turning to CUUAACCACUGGAUCAACUGGGUUACCUAA, the “pre-steady-state target cleavage rate” value worked out at 0.0515 ± 0.014. Then CUUAUCCUCUGGAACUACUGGGUUUCCUAA, with 1.1 ± 0.56; and CUUAAGGUCUGCAUCUACUGGGUAACCUAA, with 0.00707 ± 0.006.

Consider CUUAACCUCUGGUCUACUGGGUUACCUAA, for which the “pre-steady-state target cleavage rate” value was determined as 0.333 ± 0.11. As for CUUAACCUCUCGAUCUACUGGGUAACCUAA, the “pre-steady-state target cleavage rate” value stood at 0.0796 ± 0.017. With CUUAAGCUCUGGUUCUACUGGGUUACCUAA, the “pre-steady-state target cleavage rate” value turned out to be 0.131 ± 0.027. Then CUUAACCUCUGGAUCUUCUGGGUUUCCUAA, with 0.243 ± 0.083. Then CUUAACCUCUGGAUCUACUGGGUUUGCUAA, with 0.305 ± 0.066.

Regarding CUUAUCGUCUCGAUCUACUGGGUUACCUAA, the “pre-steady-state target cleavage rate” value was determined as 0.0585 ± 0.014.

For CUUAAGGAGAGGAUCUACAGGGUUACCUUA, the “pre-steady-state target cleavage rate” value amounted to 0.0102 ± 0.0051.

Turning to CUUAAGCUCUGGAUUACUGGGUUACCUAA, the “pre-steady-state target cleavage rate” value came to 0.0142 ± 0.0047. Then CUUAAGCUCUGGAUCUACUGGGUUAACUAA, with 0.095 ± 0.017; and CUUAUCCUCUAGAUCUACUGGGUUACCUAA, with 0.224 ± 0.034; and CUUAACCUCUGGAUCUUCUGGGUUACCUAA, with 0.0795 ± 0.017.

In the case of CUUAAGGUCUGGAUCUAGUGGGUUACGUAA, the “pre-steady-state target cleavage rate” value was 0.0114 ± 0.004.

For CUUAACCUCUGAUCUACUGGGUUACCUAA, the “pre-steady-state target cleavage rate” value turned out to be 0.0852 ± 0.019. Consider CUUAACCUCUGGAUCUACUGGGUUACCUAAA, for which the “pre-steady-state target cleavage rate” value amounted to 0.0972 ± 0.022. To CUUAAGGUCAGGUUCUACUGGGUUACCUAA belongs 0.0166 ± 0.0093. To CUUAUCCUCUGGUUCUACUGGGUUAGCUAA belongs 0.235 ± 0.069; to CUUAACCUCUGCAUCUACUGGGUUACCUAA, 0.185 ± 0.036. Take CUUAUCCUCUGAGAUCUACUGGGUUACCUAA: the “pre-steady-state target cleavage rate” value was found to be 0.106 ± 0.02. For the sequence CUUAACCUCUGGAUCUUCUGGGUAACCUAA, the “pre-steady-state target cleavage rate” value stood at 0.0414 ± 0.016. With CUUAACCUCUGGAUCUACUGGGAUACCUUA, the “pre-steady-state target cleavage rate” value was 0.0634 ± 0.023. To CUUAAGGUCUGGACUCUACUGGGUUACCUAA belongs 0.0367 ± 0.014; to CUUAAGGACUGGAUCUACUGGGUUACCUUAA, 0.0243 ± 0.014. Regarding CUUAAGGAGACCUAGUACUUGGUUACCUAA, the “pre-steady-state target cleavage rate” value was less than 0.0001. As to CUUAACCUCUGGUUCUACUGGGUAACCUAA, the “pre-steady-state target cleavage rate” value amounted to 0.14 ± 0.044. Then CUUAAGCUCUGGAUCUUGUGGGUUACCUAA, with 0.00903 ± 0.0046.

As to “CUUAAGGACUGGAUCUACUGGGUUACCUAG [g2:g22:cont:t1G]”, the “pre-steady-state target cleavage rate” value amounted to 0.0474 ± 0.017. Regarding CUUAAGGAGACCUUCUACUGGGGUACCUAA, the “pre-steady-state target cleavage rate” value is less than 0.0001. Turning to CUUAAGCUCUGGAUCAACUGGGUUACCUUA, the “pre-steady-state target cleavage rate” value came out at 0.0336 ± 0.011. As to CUUAAGGAGGGGAUCUACUGGGUUACCUAA, the “pre-steady-state target cleavage rate” value was 0.0293 ± 0.022. Then CUUAUCCUCUGGAUCUAUUGGGUUACCUAA, with 0.139 ± 0.036; and “CUUAAGGACUGGAUCUACUGGGUUACCUAA [g2:g22:cont:t1A]”, with 0.0428 ± 0.02. Then CUUAAGCUCUCCUUCUACUGGGUUACCUAA, with 0.0472 ± 0.016; and CUUAUCCUCUGCAUCUACUGGGUUUCCUAA, with 0.165 ± 0.071; and CUUAACCUCUGGAACUACUGGGUUUCCUAA, with 0.311 ± 0.14. In the case of CUUAACCUCUGGAACUUCUGGGUUACCUAA, the “pre-steady-state target cleavage rate” value was determined as 0.103 ± 0.028.

As to CUUAUCCUCUGGUUCAACUGGGUUACCUAA, the “pre-steady-state target cleavage rate” value was determined as 0.225 ± 0.063.

For CUUAUCCUCUGGAUCUACUGGGCUUACCUAA, the “pre-steady-state target cleavage rate” value came to 0.0139 ± 0.005. Regarding CUUAUCCUCUGGAUCUACUGGGUUACCUGA, the “pre-steady-state target cleavage rate” value came out at 0.838 ± 0.37.

Turning to CUUAUCCUCUGCAUCUACUGGGUUACGUAA, the “pre-steady-state target cleavage rate” value came out at 0.483 ± 0.2. Then CUUAUCCUCUCGUUCUACUGGGUUACCUAA, with 0.136 ± 0.021; and CUUAUCCUCUGGAUCUACUGGGUUACCUA, with 0.159 ± 0.032; and “CUUAAGGAGACGAUCUACUGGGUUACCUAU [g2:g19:cont:t1U]”, with 0.00667 ± 0.0036. For CUUAUCCUCUGGUUCUACUGGGUUACCAAA, the “pre-steady-state target cleavage rate” value was 0.453 ± 0.15. As for CUUAACCUCUGGUAGUACUGGGUUACCUAA, the “pre-steady-state target cleavage rate” value amounted to 0.078 ± 0.025. For the sequence CUUAUGCUCUGGAUCUACUGCGUUACCUAA, the “pre-steady-state target cleavage rate” value worked out at 0.0127 ± 0.0036.

Consider CUUAUCCUCUGCAUCUACUGGGUUAGCUAA, for which the “pre-steady-state target cleavage rate” value worked out at 0.145 ± 0.054.

For the sequence CUUAAGCUCUGGAUCUAGUGGGAUACCUAA, the “pre-steady-state target cleavage rate” value is 0.00824 ± 0.0045. To CUUAAGCUCUGGAUCCACUGGGUUACCUAA belongs 0.0284 ± 0.0092. As for CUUAACCUCUGGAACUACUGGGUAACCUAA, the “pre-steady-state target cleavage rate” value was determined as 0.06 ± 0.024. Take CUUAUCCUCUGGUUCUACUGGGUAACCUAA: the “pre-steady-state target cleavage rate” value worked out at 0.268 ± 0.097.

As to CUUAACCUCUGGAUCUACUGGGUUAGCCUAA, the “pre-steady-state target cleavage rate” value was determined as 0.15 ± 0.035. To CUUAAGCUCUGCAUCUACUGGGUUACCUAA belongs 0.0767 ± 0.016; to CUUAACCUCUGGAACUACUGGGUUACGUAA, 0.118 ± 0.051; to CUUAUCCUCUGGACCUACUGGGUUACCUAA, 0.0996 ± 0.024. Consider CUUAUCCUCUGGAACUACUGGGUUACGUAA, for which the “pre-steady-state target cleavage rate” value stood at 0.197 ± 0.068. Then CUUAACCUCUGGACUCUACUGGGUUACCUAA, with 0.0674 ± 0.018. Then CUUAAGGACUGGAUCUACGGGGUUACCUAA, with 0.0466 ± 0.013; and CUUAACCUCUGUAUCUACUGGGUUACCUAA, with 0.071 ± 0.013; and CUUAACAUCUGGAUCUACUGGGUUACCUAA, with 0.114 ± 0.019. With CUUAUCCUGUGGAUCUACUGGGUUACGUAA, the “pre-steady-state target cleavage rate” value amounted to 0.0102 ± 0.0038. As for CUUAACCUCUCGAUCUACUGGGUUUCCUAA, the “pre-steady-state target cleavage rate” value was 0.138 ± 0.035. Consider CUUAUCCUCUAGGAUCUACUGGGUUACCUAA, for which the “pre-steady-state target cleavage rate” value amounted to 0.049 ± 0.012. CUUAUCCUCUGGAUCUACUGGGUUACCAA: the “pre-steady-state target cleavage rate” value is 0.123 ± 0.022. Then CUUAUCCUCUGGUUCUACUGGGUUACCUAA, with 0.469 ± 0.1. CUUAUCCUCUGGAUCUAUGGGUUACCUAA: the “pre-steady-state target cleavage rate” value worked out at 0.0334 ± 0.0086. Then CUUAAGGUCUGCAUCUACUGGGUUACCAAA, with 0.0157 ± 0.0062.
